Test results: PubChem BioAssay AID1578 (Sanford-Burnham Center for Chemical Genomics, 2009)
The campaign covered roughly 290,000 compounds. About 3,000 (1%) were called active. The sample as a whole holds a higher share of actives than the screen did. Values without a mark were called inactive. Rule as the data show it: active = inhibition mostly above about 36% (no sharp cut-off); inactive = mostly below about 34%.

test: inhibition of NOD1-driven NF-kB reporter – cell-based, luminescence, uHTS, primary screen (AID 1578); conditions: NOD1-driven NF-kB luciferase reporter cells, at 4 µM, active compounds read high;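 also: HEK-293T reporter cells stimulated with the NOD1 agonist gamma-tri-DAP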

| SMILES | inhibition |
| --- | --- |
| COc1ccc(C(=O)/C=C/c2cccc(OCc3ccccc3)c2)cc1CSCC(=O)O | 11.8% |
| COc1ccc(N(CC(=O)NCc2ccco2)C(=O)CCC(=O)Nc2nccs2)c(OC)c1 | -20.5% |
| O=C(Nc1ccc(Br)c(C(F)(F)F)c1)c1ccccc1 | 7.5% |
| COC(=O)c1c(NC(=O)C2CCC2)sc(C(=O)N(C)C)c1C | -8.7% |
| CCCNC(=O)c1cc(S(=O)(=O)N2CCc3ccccc32)cn1C | 30.1% |
| O=C(NCCCNC(=O)C(F)(F)C(F)F)C(F)(F)C(F)F | -3.6% |
| Oc1ccccc1N=Cc1c(O)ccc2oc3c(c12)CCCC3 | -2.1% |
| COc1ccc(C(=O)CSc2cc(C)nc(SCC(=O)c3ccc(C)cc3)n2)cc1 | 63.1% (active) |
| COc1cc2c(cc1OC)C(c1ccc(-c3ccc(Cl)c(Cl)c3)o1)=NCC2 | 63.1% |
| Cc1ccc(-c2nc(C=Nc3ccccc3)c(O)o2)cc1 | -33.7% |
| COc1ccc(-c2cc(C)no2)cc1S(=O)(=O)NCCCN1CCN(c2ccccc2)CC1 | -7.4% |
| Cc1nn(-c2ccccc2Cl)c(Cl)c1/C=N/Nc1cccc(C(=O)O)c1 | 19.9% |
| CCn1c(Cl)c(C=O)s/c1=N\S(=O)(=O)c1ccccc1 | 34% (active) |
| Cc1ccc2c(c1)cc(CN(Cc1cccnc1)C(=O)c1ccccc1)c1nnnn12 | -33.2% |
| Cc1[nH]n(-c2ccc(Br)cc2)c(=O)c1/C=N/NC(=O)c1ccccc1 | 69% |
| O=C(CN1CC(c2ccccc2)CC1=O)Nc1ccc2c(c1)OCO2 (configuration not stated) | -14% |

| SMILES | inhibition |
| --- | --- |
| C=CCn1c2ccccc2c2nnc(SCCCn3c(=O)[nH]c4ccccc43)nc21 | 60.9% (active) |
| O=C(N/N=C/c1cccnc1)C1CCCCC1 | -16.2% |
| CCOc1ccc(CC2NCCc3cc(OCC)c(OCC)cc32)cc1OCC (configuration not stated) | -27.9% |
| C=CCc1cc(S(=O)(=O)c2ccc(O)c(CC=C)c2)ccc1O | 47.4% (active) |
| CN(C(=O)c1cnc(N2CCN(c3ncccn3)CC2)c2ccccc12)c1ccc(Cl)cc1 | 14.2% |
| CS(=O)(=O)c1cnc(-c2ccccc2)nc1-c1ccccc1Cl | 23.1% |
| COc1cccc(OCc2cc(C(=O)NCc3ccc4c(c3)OCO4)no2)c1 | -60.1% |
| COc1ccc(-c2csc3ncnc(N4CCN(c5ccccc5Cl)CC4)c23)cc1 | -4.5% |
| C/C(=N\NC(=O)c1c[nH]c2ccccc12)c1ccccn1 | -30.8% |
| C=C1CCC[C@]2(C)C[C@H]3OC(=O)C(CN4CCOCC4)[C@H]3C[C@@H]12 (some centres not stated) | 2.5% |
| O=C(O)c1ccc(N=Cc2c(O)ccc3oc4c(c23)CCCC4)cc1 | 60% (active) |
| CC1Cc2ccccc2N1C(=O)CSc1nnc2c(n1)[nH]c1ccccc12 (configuration not stated) | -0.9% |
| Cc1cc(C)cc(NC(=O)COc2ccc(C(=S)N3CCOCC3)cc2)c1 | -14.5% |
| CSCCC(NC(=O)OCc1ccccc1)C(=O)NCc1cccnc1 (configuration not stated) | -10.2% |
| CS(=O)(=O)c1nc(-c2ccc(Br)cc2)cc(-c2ccccc2)c1C#N | 40.6% |
| CCCCN1CN(Cc2ccccc2)CNC1=S | -16.8% |
